From PubChem BioAssay
Most compounds without a hit are left out; they make up all but 19% or so of the library.
DT40 TDP1 CPT: qHTS for Inhibitors of human tyrosyl-DNA phosphodiesterase 1 (TDP1): qHTS in cells in presence of CPT; chicken DT40 Tdp1-/-;hTDP1 cells + 20 nM CPT, ATP luminescence, 48 h; Potency, µM (series often up to 46.2 µM), most hits filed as inhibitors; hit rate 12% among 420,000; AID 686979, 2013; note: nearly all actives have a fitted effect of over 55% in size
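Chicken DT40 Tdp1-/- cells complemented with human TDP1, 400 cells/well, exposed to compounds plus 20 nM camptothecin for at least 48 h at 37 C; viability read as ATP content by CellTiter-Glo luminescence.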
Giardia killer: Small Molecules that selectively kill Giardia lamblia: qHTS | Giardia lamblia trophozoite viability | activity change, % at 7.66 µM, hits read low | hit rate 0.15% among 340,000 | AID 540267, 2011; in the data active = activity change below about -80%; inconclusive = between about -30% and that limit;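 note: parasites exposed to compound for two days anaerobically before the ATP read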
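Media and compound were dispensed first, then trophozoites at 100 cells/well; plates sat 48 hrs at 37 deg C without oxygen before ATP luminescence reagent was added and read after 15-30 min at room temperature.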
IL-1B inflam inh: qHTS for Inhibitors of Inflammasome Signaling: IL-1-beta AlphaLISA Primary Screen | activity change, % at 57.5 µM | THP-1 LPS/ATP IL-1B secretion, AlphaLISA, 16 h; hits give low values | hit rate 4.7% among 360,000; in the data active = activity change below about -50%; inconclusive = mostly about -30% to -49%
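THP-1 cells pretreated 1 hr with compounds (up to 57.5 uM final), then stimulated with LPS (250 ng/mL final) plus ATP (1.25 mM final); secreted IL-1B measured by AlphaLISA after 16 hr, decreased signal indicating inhibition.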
TDP1 cell noCPT: qHTS for Inhibitors of human tyrosyl-DNA phosphodiesterase 1 (TDP1): qHTS in cells in absence of CPT; DT40 Tdp1-/- hTDP1 cells, no CPT, ATP luminescence, 48 h; Potency, µM (titrated, usually from 46.2 µM), hits mostly inhibitors; hit rate 15% among 420,000; note: nearly all actives have a fitted effect of over 55% in size
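Stably hTDP1-transfected Tdp1-null chicken DT40 cells were treated with library compounds minus camptothecin and grown for at least 48 hr at 37 °C, after which cellular ATP was quantified by luminescence.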
ELG1 DNA repair: qHTS screen for small molecules that inhibit ELG1-dependent DNA repair in human embryonic kidney (HEK293T) cells expressing luciferase-tagged ELG1; HEK293T ELG1-luciferase reporter, luminescence, 16 h; DNA damage induced by 5-fluorouridine; Potency, µM (titrated, usually from 46.1 µM), hits mostly inhibitors; hit rate 2.3% among 330,000; note: nearly all actives have a fitted effect of over 55% in size
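Overnight (16 hr) co-exposure of 2,000 cells/well to 5-fluorouridine and compound at 37 °C preceded detection. Luciferase was quantified via ONE-Glo luminescence; loss of signal denotes inhibition.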
TDP1 block: qHTS Assay for Inhibitors of Tyrosyl-DNA Phosphodiesterase (TDP1); Tyrosyl-DNA phosphodiesterase 1 (Homo sapiens), Q9NUW8; recombinant TDP1, AlphaScreen DNA substrate cleavage; Potency, µM (series often up to 130 µM), hits mostly inhibitors; hit rate 0.28% among 350,000; AID 485290, 2010; note: nearly all actives have a fitted effect of over 40% in size
Target sequence (Q9NUW8 whole entry, looked up): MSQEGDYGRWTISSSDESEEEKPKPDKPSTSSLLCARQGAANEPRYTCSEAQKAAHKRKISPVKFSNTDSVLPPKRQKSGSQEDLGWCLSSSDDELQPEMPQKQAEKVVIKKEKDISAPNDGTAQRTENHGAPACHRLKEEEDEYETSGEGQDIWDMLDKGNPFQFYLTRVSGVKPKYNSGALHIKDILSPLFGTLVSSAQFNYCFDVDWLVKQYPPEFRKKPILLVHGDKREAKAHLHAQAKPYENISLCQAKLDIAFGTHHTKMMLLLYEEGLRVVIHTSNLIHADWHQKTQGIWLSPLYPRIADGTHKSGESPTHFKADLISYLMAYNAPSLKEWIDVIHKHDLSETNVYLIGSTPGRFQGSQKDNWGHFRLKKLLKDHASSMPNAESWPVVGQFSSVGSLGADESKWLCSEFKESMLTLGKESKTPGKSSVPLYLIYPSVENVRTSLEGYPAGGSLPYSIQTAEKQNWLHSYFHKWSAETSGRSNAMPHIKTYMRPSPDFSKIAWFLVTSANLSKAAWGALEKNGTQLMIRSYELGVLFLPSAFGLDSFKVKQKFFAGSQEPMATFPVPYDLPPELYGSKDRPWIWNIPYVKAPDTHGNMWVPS
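Steps: enzyme plus compound, 15 min RT; add biotin/phosphotyrosine-FITC oligonucleotide (15 nM final), react 5 min; add donor/acceptor beads (10 ug/ml final), 10 min; read AlphaScreen. Tdp1 at 1 nM final.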
A number is an active result. Unless noted, calls come from the whole dose curve; as a rule, active = well fitted curve in the direction sought with a large enough effect; inconclusive = small, poorly fitted or top-dose-only effect, or another doubt; inactive = no such curve, though single readings can be large; an effect the other way counts as inactive or inconclusive.

`CCCCn1c(CNC(=O)c2ccc(OC)cc2)nnc1SCC(=O)Nc1ccccc1` gave DT40 TDP1 CPT inactive, TDP1 cell noCPT inactive and TDP1 block inactive.
`CN(C(=O)c1cc2nc(-c3ccco3)cc(C(F)(F)F)n2n1)c1ccc(OC(F)(F)Cl)cc1` gave TDP1 block inactive.
COc1ccc(NC(=O)CN2c3cccc4cccc(c34)S2(=O)=O)c(OC)c1 was read as DT40 TDP1 CPT inconclusive, Giardia killer inactive, IL-1B inflam inh inactive, TDP1 cell noCPT inconclusive, ELG1 DNA repair inconclusive and TDP1 block inactive.
Screening Cc1ccc(C)c(Nc2cc(C(=O)NCCCN(C)C3CCCCC3)c3ccccc3n2)c1 returned DT40 TDP1 CPT inconclusive, TDP1 cell noCPT 14.6µM and TDP1 block inactive.
`O=C(Nc1nnc(-c2ccc3c(c2)CCCC3)o1)c1ccccc1` gave DT40 TDP1 CPT 5.2µM, Giardia killer inactive, IL-1B inflam inh inactive, TDP1 cell noCPT 5.8µM, ELG1 DNA repair inconclusive and TDP1 block inactive.
`Cc1ccc(C(C(=O)NC2CCCCC2)N(Cc2ccco2)C(=O)Cn2cnc3ccccc32)cc1` (stereo not given) gave DT40 TDP1 CPT 18.4µM, Giardia killer inactive, IL-1B inflam inh inactive, TDP1 cell noCPT inconclusive, ELG1 DNA repair inactive and TDP1 block inactive.
Screening Cc1cc(C)cc(NC2=C(c3ccccc3)C(=O)c3ccccc32)c1 returned DT40 TDP1 CPT 20.6µM, TDP1 cell noCPT inconclusive and TDP1 block inactive.
`Cc1csc(NC(=O)c2cc3c(s2)CCCC3)n1` gave DT40 TDP1 CPT inconclusive, Giardia killer inconclusive, IL-1B inflam inh inactive, TDP1 cell noCPT 12µM, ELG1 DNA repair inconclusive and TDP1 block inactive.
For CCC(C)NC(=O)c1ccc2nc(CCc3ccccc3)oc2c1 (stereo not given) the results were DT40 TDP1 CPT inconclusive, TDP1 cell noCPT 23µM and TDP1 block inactive.
Screening Nc1cc2[nH]c(=O)c3ccccc3c2cc1Br returned DT40 TDP1 CPT inactive, Giardia killer inactive, IL-1B inflam inh inactive and TDP1 cell noCPT inactive.
Cc1cc(N(C)C)c(C)cc1/C=C/c1ccnc2ccccc12 was read as DT40 TDP1 CPT 0.79µM and TDP1 cell noCPT 0.56µM.
Screening CN(C)c1ccc(/C=C/c2ccnc3ccc([N+](=O)[O-])cc23)cc1 returned DT40 TDP1 CPT 11.2µM and TDP1 cell noCPT inconclusive.
`COCCCNC(=O)C[C@H]1C[C@H](C(=O)N2CCCCC2)[C@@]2(CCc3ccccc3)c3[nH]c4ccc(Cl)cc4c3CCN2C1=O` gave DT40 TDP1 CPT 8.2µM, Giardia killer inconclusive, IL-1B inflam inh inactive, TDP1 cell noCPT 4.6µM, ELG1 DNA repair 21µM and TDP1 block inactive.
For Cc1cc(C)c(C#N)c(SCC(=O)C(C)(C)C)n1 the results were DT40 TDP1 CPT inactive, Giardia killer inactive, IL-1B inflam inh inactive, TDP1 cell noCPT inactive, ELG1 DNA repair inconclusive and TDP1 block inactive.
For CCC(C)(C)C(=O)Nc1ncc(S(=O)(=O)c2ccc([N+](=O)[O-])cc2)s1 the results were DT40 TDP1 CPT inconclusive, Giardia killer inactive, IL-1B inflam inh inactive, TDP1 cell noCPT inconclusive, ELG1 DNA repair inconclusive and TDP1 block inactive.
Screening CS(=O)(=O)N(CC(=O)Nc1ccccc1C(=O)NCc1ccco1)c1ccccc1F returned DT40 TDP1 CPT inactive, Giardia killer inactive, IL-1B inflam inh inactive, TDP1 cell noCPT inactive, ELG1 DNA repair inactive and TDP1 block inactive.
For Cc1ccc(CSc2nc(-c3ccccc3C)nc3c2Cc2c(CO)cnc(C)c2O3)cc1 the results were DT40 TDP1 CPT inconclusive, TDP1 cell noCPT inconclusive and TDP1 block inactive.
For CCOc1ccccc1C1C(C(=O)Nc2ccccc2)=C(C)Nc2nc(SCC(=O)c3ccc(C)cc3)nn21 (stereo not given) the results were DT40 TDP1 CPT 7.3µM, TDP1 cell noCPT 9.2µM and TDP1 block inactive.
Screening O=C(O)CN1C(=O)/C(=C\C(Br)=C\c2ccccc2)SC1=S returned DT40 TDP1 CPT inconclusive, Giardia killer inactive, IL-1B inflam inh inconclusive, TDP1 cell noCPT inconclusive and ELG1 DNA repair inconclusive.
COc1ccc(CC(N)c2csc(NC(=O)Nc3ccc(OC)cc3)n2)cc1 (stereo not given) was read as DT40 TDP1 CPT 21µM, IL-1B inflam inh -50 and TDP1 cell noCPT 16µM.
`CC(C)(C)c1ccc(OCC(O)CN2CCN(C(=O)c3ccccc3)CC2)cc1` (stereo not given) gave DT40 TDP1 CPT 16.4µM, Giardia killer inactive, IL-1B inflam inh inactive, TDP1 cell noCPT 20.6µM, ELG1 DNA repair inactive and TDP1 block inactive.
For COC(=O)c1cc2oc(C)cc2n1CC(=O)N(C)c1ccccc1 the results were DT40 TDP1 CPT inactive, Giardia killer inactive, IL-1B inflam inh inactive, TDP1 cell noCPT inactive, ELG1 DNA repair inactive and TDP1 block inactive.
For Cc1cccc(C(=O)N2CCc3cc(CNC(=O)CCc4ccccc4)ccc32)c1 the results were DT40 TDP1 CPT 15µM, TDP1 cell noCPT 13µM and TDP1 block inactive.
For C[C@@H](C(=O)N[C@@H](Cc1c[nH]c2ccccc12)C(=O)O)n1nnc2ccccc2c1=O the results were DT40 TDP1 CPT inconclusive, Giardia killer inactive, IL-1B inflam inh inactive, TDP1 cell noCPT inactive and ELG1 DNA repair inactive.
Screening COc1ccc(CC(=O)Nc2nc(C)cs2)cc1 returned DT40 TDP1 CPT inactive, Giardia killer inactive, IL-1B inflam inh inactive, TDP1 cell noCPT inactive, ELG1 DNA repair inactive and TDP1 block inactive.
